# High-throughput results: PubChem, several laboratories
# Sampled rows, rich in hits. Any-hit rate of the full collection: about 1.7%.
# Smad3 FoxH1 inh: blocks human Smad3 binding to FoxH1 peptide | inhibition, % at 25 µM | P84022 | actives 0.29% (n = 88,000) | TR-FRET Smad3/Dy647-FoxH1 peptide binding, europium anti-His;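 active means compounds that reduce the energy-transfer binding signal between the protein and its labelled peptide by more than half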;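 further: 0% = Smad3 plus labelled peptide maximal FRET and 100% = peptide-only background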
# Target sequence (P84022 whole entry, looked up): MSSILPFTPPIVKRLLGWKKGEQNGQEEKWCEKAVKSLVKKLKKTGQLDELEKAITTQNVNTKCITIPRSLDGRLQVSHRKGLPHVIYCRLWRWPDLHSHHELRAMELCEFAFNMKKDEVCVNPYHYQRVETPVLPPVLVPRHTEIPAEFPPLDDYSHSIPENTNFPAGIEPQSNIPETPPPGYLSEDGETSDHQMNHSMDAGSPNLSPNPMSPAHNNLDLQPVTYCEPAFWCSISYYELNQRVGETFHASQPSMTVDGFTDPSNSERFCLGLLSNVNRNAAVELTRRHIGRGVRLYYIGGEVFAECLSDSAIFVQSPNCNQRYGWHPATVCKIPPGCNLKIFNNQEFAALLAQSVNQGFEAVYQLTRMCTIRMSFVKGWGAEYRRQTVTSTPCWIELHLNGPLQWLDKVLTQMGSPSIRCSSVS
# Measles CPE: protection of cells from measles virus; actives 1.5% (n = 140,000); AID 841; Measles virus-infected cells, CPE protection, absorbance; protection (pct of control), % at 4 µM; in the data active means protection mostly above about 24%, no sharp cut-off; inactive means mostly below about 26%
# MT1-MMP txn act: MT1-MMP promoter transcription activation; AID 750; actives 0.16% (n = 86,000); HT1080 MT1-MMP promoter luciferase reporter, luminescence, overnight; hits give high values; activation factor at 10 µM;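 active means activation factor of at least 2 for MT1-MMP transcription at 10 µM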
# * = called active by the depositor; · = not tested or not shown.
SMILES,Smad3 FoxH1 inh,Measles CPE,MT1-MMP txn act
CC(C)C[C@H](NC(=O)Nc1cccc(Br)c1)C(=O)O,·,63*,·
Cc1cc(C)n2nc(Nc3ccccc3)cc2n1,-5,10,2*
CC(C)(C)C1CCC2(CC1)CCN(CCCN1CCOCC1)CC2,3,·,·
COC(=O)CNC(=O)CSc1nnc(C)c(=O)[nH]1,·,10,·
CCCSc1nnc(NC(=O)Nc2ccc(F)cc2)s1,-2,43*,1.2
CCC1=C(OC(=O)N(CC)CC)N2C(=O)OC(=NCCOC)[C@]2(C)[C@H]2C1=CC[C@H]1C(=O)N(CC)C(=O)[C@H]12,·,·,1.1
CC(C)=C1C2CCC1C1C(=O)N(c3nc(-c4ccccc4)c(C)s3)C(=O)C21 (stereo not given),·,14,·
O=C(Cc1ccc(-n2c(=O)[nH]c3ccsc3c2=O)cc1)N1CCN(c2ccc(Cl)cc2)CC1,·,17,·
CCOc1ccc(-c2nnc3ccc(SCC(=O)Nc4nc5ccccc5s4)nn23)cc1,·,19,·
CC(C)c1ccccc1S(=O)c1ccccc1C(C)(C)O (stereo not given),20,·,·
COc1ccc([N+](=O)[O-])cc1NC(=S)NC(NC(=O)C(c1ccccc1)c1ccccc1)C(Cl)(Cl)Cl (stereo not given),·,77*,·
Cc1ccsc1/C=N/Nc1nc(Cl)c(Cl)cc1Cl,0,13,1.8
CC(NS(=O)(=O)c1ccc(Br)cc1)C(c1cccs1)N1CCN(C)CC1 (stereo not given),4,27*,1.1
Cn1c(CNS(=O)(=O)c2ccc(F)cc2)n[nH]c1=S,·,43*,·
CCOC(=O)C1=C(C)NC2=C(C(=O)C(C(=O)OCC)C(c3ccccc3OC)C2)C1c1ccccn1 (stereo not given),4,4,1
CCCCCc1c(C)nc(NCc2ccccc2)[nH]c1=O,4,37*,1
CCOC(=O)C1CCN(C(c2cccnc2)c2c(NC(=O)c3ccco3)sc(C)c2C)CC1 (stereo not given),12,67*,1.5
Cc1cccc(-n2ccnc2SCC(=O)N2CCCc3ccccc32)c1C,·,11,·
CCN(CC)S(=O)(=O)c1ccc(Cl)c(C(=O)Oc2cccc(-c3cnc4ccccc4n3)c2)c1,·,31*,·
O=C1C(Cl)=C(NC2CCc3ccccc32)C(=O)c2ncccc21 (stereo not given),·,·,1.1
c1nc(NCCc2cnc[nH]2)c2[nH]cnc2n1,6,·,·
CCOCCCNc1nc2c(c(=O)n(C)c(=O)n2C)n1CCCc1ccccc1,17,67*,0.9
Cc1cc(C)cc(C(=N)c2ccccc2Cc2cccc3ccccc23)c1,6,·,·
CCOC(=O)N(C)OC(=O)Nc1ccc(Cl)c(Cl)c1,0,8,1.3
CC(C)[C@@]12CC[C@]3(CC[C@@H]4[C@](C)(CCC[C@@]4(C)C(=O)O)[C@@H]3C1)[C@@H](CN)C2,15,·,·
SMILES,Smad3 FoxH1 inh,Measles CPE,MT1-MMP txn act
CC(C)(C)c1ccc(C(=O)NC(Cc2ccccc2)C(=O)O)cc1 (stereo not given),9,24,1.1
CCc1ccc(NC(=S)N(CCCN2CCN(C)CC2)Cc2cccs2)cc1,·,53*,·
C=C(CC1([C@@H](NP(=O)(c2ccccc2)c2ccccc2)[C@H]2C[C@@H]2CCN(C(=O)OCC)S(=O)(=O)c2ccc(C)cc2)CC1)c1ccccc1,·,·,1.1
Cn1c(=O)[nH]c(NC2CCCCC2)c(N=O)c1=O,·,41*,·
CC[C@@H](c1ccc2cc(O)ccc2c1)C(C)(C)C(=O)O,-12,·,·
NC(Cc1ccccc1)=NCC(=O)O,-3,·,·
Cc1ccccc1OCc1nc(-c2ccc(NC(=O)c3cccs3)cc2)no1,·,5,·
CN(C)c1ccc(C(=C2C=CC(=[N+](C)C)C=C2)c2c(O)c(S(=O)(=O)O)cc3cc(S(=O)(=O)O)ccc23)cc1,34,·,·
O=S(CC1CC1(Cl)Cl)CC1CC1(Cl)Cl (stereo not given),·,15,·
COC(=O)c1ccc(-n2nnnc2SC)cc1,-5,16,1.2
CCOc1ccc(C(=O)NCC(C)CN(C)C)cc1OCC (stereo not given),2,31*,1.1
COc1ccc(N2C(=O)CC(N3CCC(O)(c4ccc(Cl)cc4)CC3)C2=O)cc1 (stereo not given),-1,26*,1
Cc1nc2nc(-c3ccc(Cl)cc3)nn2c(C)c1Cl,1,14,1.7
N#C/C(=C\c1cccs1)c1nc2ccccc2[nH]1,·,17,·
Cc1[nH]c2ccccc2c1-c1cc(-c2cc(-c3c(C)[nH]c4ccccc34)nc(N)n2)nc(N)n1,28,·,·
CC(=O)Nc1ccc(NC(=O)CSc2nc3ccccc3o2)cc1,·,5,·
CCOc1cccc(OCCCCN2CCOCC2)c1,-4,80*,·
CSc1nnc2c3ccccc3n(CCc3ccccc3)c2n1,3,55*,1
Cc1nn(C)c(C)c1CNC(=O)c1nn2c(c1Cl)NC(c1cccs1)CC2C(F)(F)F (stereo not given),·,12,1
O=[N+]([O-])c1ccc(N2CCN(S(=O)(=O)c3ccccc3)CC2)cc1NCc1ccco1,·,5,·
Cc1cc2nc3[nH]c4c(Cl)cc(Cl)cc4c3nc2cc1C,16,·,·
